For some assays here: Results with a measured potency or affinity are listed apart. Active and inactive are the calls of the source. Unless noted, the rule behind the calls is not given here.
How the values were obtained:
[1] = antimalarial activity against Dd2 strain (AID 2302;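 active = growth inhibition above 50% at the single 2 µM test dose, taken to imply half-maximal potency below 2 µM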;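 note: 0% = DMSO untreated growth and 100% = chloroquine plus artemisinin killed control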); conditions: P. falciparum Dd2 in RBCs, LDH growth readout, 72 h; at 2 µM; hits give high values
[2] = human hepatoma cell viability loss – ATP luminescence, cytotoxicity control for P. falciparum antimalarial project, primary screen (AID 2303;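 active = inhibition above 50%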;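 note: 0% = DMSO wells and 100% = digitonin-killed cells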); conditions: HepG2 viability, 24-48 h, at 10 µM, hits give high values
[3] = molecular target: L-lactate dehydrogenase (Plasmodium falciparum (isolate CDC / Honduras)) (UniProt Q27743); experiment: PfLDH activity inhibition – cell lysate, 3D7 strain, counter-screen for P. falciparum growth inhibition project (AID 2304);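 note: 0% = vehicle and 100% = reference inhibitor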; conditions: P. falciparum 3D7 crude extract, LDH APAD/NBT absorbance; at 2 µM; hits give high values
Chain of L-lactate dehydrogenase (Plasmodium falciparum (isolate CDC / Honduras)) (Q27743 whole entry, looked up): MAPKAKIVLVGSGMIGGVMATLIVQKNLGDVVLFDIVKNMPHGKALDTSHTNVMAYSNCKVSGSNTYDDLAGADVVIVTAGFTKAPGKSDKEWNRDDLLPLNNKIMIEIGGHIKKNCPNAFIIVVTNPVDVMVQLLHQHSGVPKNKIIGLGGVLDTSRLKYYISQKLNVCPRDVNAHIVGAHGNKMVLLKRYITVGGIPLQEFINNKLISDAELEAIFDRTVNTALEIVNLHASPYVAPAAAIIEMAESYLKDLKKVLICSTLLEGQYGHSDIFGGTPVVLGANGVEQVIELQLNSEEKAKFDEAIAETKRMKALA

[4] = inhibition of 3D7 malaria parasite growth – strain 3D7 (AID 2306);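 note: 0% = DMSO wells and 100% = chloroquine plus artemisinin control wells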; conditions: P. falciparum 3D7 erythrocytic growth, LDH absorbance, 72 h; at 2 µM; hits give high values
[5] = molecular target: Calcium-dependent protein kinase 1 (Plasmodium falciparum (isolate 3D7)) (UniProt P62344); experiment: PfCDPK1 kinase inhibitors, biochemical, TCAMS library (AID 1159585; cut-off not given, nearly all actives have IC50 up to about 0.98 µM;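 note: inhibitors leave more ATP so luminescence rises with inhibition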); conditions: recombinant PfCDPK1, Kinase-Glo ATP depletion luminescence
Chain of Calcium-dependent protein kinase 1 (Plasmodium falciparum (isolate 3D7)) (P62344 whole entry, looked up): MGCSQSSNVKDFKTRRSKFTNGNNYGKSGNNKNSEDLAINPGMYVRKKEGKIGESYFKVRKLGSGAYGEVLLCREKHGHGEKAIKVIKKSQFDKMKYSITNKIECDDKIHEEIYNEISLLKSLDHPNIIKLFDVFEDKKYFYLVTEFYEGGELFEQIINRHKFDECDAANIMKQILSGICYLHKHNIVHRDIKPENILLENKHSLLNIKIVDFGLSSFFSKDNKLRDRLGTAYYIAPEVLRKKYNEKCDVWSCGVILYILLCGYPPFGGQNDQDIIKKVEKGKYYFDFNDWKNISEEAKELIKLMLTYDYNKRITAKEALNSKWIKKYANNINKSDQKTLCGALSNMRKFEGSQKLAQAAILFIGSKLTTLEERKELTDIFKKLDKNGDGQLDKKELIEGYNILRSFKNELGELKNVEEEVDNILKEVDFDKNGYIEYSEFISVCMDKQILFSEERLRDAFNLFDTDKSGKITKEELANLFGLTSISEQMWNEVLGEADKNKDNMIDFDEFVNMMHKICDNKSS

[6] = molecular target: Plasmodium falciparum protein kinase 6 (PK6, PF3D7_1337100) (UniProt Q8IDW1); experiment: PfPK6 kinase inhibitors, biochemical, TCAMS library (AID 1159586); conditions: recombinant PfPK6, Kinase-Glo ATP depletion luminescence
Chain of Plasmodium falciparum protein kinase 6 (PK6, PF3D7_1337100) (Q8IDW1 1-305): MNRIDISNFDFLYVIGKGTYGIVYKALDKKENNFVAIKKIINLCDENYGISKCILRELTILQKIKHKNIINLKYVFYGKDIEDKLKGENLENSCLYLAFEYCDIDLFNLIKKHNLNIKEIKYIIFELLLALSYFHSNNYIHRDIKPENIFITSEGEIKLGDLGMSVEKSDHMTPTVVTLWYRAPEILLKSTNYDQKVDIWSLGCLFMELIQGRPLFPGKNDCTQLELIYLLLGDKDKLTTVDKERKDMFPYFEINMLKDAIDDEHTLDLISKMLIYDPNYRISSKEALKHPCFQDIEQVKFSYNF

[7] = molecular target: Protein kinase 7 (PK7), Plasmodium falciparum 3D7 (PF3D7_0213400) (UniProt Q7YTF7); experiment: inhibition of Plasmodium PK7 catalytic activity – biochemical, TCAMS antimalarial set, Kinase-Glo luminescence (AID 1159587); conditions: recombinant PfPK7, Kinase-Glo ATP depletion luminescence
Chain of Protein kinase 7 (PK7), Plasmodium falciparum 3D7 (PF3D7_0213400) (Q7YTF7 1-343): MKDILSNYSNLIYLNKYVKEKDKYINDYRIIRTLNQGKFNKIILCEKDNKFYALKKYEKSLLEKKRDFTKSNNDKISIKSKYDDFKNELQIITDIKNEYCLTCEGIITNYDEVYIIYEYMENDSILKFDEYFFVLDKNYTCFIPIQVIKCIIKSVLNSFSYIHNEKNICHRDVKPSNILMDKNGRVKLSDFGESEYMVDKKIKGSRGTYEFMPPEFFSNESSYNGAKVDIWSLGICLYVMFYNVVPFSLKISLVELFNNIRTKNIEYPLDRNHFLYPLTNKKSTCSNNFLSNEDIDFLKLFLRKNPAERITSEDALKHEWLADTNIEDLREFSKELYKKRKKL

[8] = molecular target: Calcium-dependent protein kinase 4 (Plasmodium falciparum (isolate 3D7)) (UniProt Q8IBS5); experiment: PfCDPK4 kinase inhibitors, biochemical, TCAMS library (AID 1159588; cut-off not given, nearly all actives have IC50 up to about 0.91 µM); conditions: recombinant PfCDPK4, Kinase-Glo ATP depletion luminescence
Chain of Calcium-dependent protein kinase 4 (Plasmodium falciparum (isolate 3D7)) (Q8IBS5 whole entry, looked up): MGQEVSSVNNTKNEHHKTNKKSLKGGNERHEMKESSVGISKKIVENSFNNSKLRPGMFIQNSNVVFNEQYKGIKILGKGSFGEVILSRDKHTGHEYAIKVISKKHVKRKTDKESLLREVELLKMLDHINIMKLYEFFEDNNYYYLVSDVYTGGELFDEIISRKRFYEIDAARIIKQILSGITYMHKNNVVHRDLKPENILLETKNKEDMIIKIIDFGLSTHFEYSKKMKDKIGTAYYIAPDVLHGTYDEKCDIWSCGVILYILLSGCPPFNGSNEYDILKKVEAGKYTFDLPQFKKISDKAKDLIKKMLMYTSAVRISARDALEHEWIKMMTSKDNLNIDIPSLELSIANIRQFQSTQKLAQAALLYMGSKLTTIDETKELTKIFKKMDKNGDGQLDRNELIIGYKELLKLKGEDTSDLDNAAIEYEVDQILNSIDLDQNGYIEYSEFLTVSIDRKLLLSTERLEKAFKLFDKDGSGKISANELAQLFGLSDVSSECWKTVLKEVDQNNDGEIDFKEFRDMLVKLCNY

CSc1nccc(-c2ccc3ccnc(N)c3c2)n1
inactive: inhibition [2] 30% | inhibition [3] 0% | outcome [5] | outcome [6] | outcome [7] | outcome [8]
active: growth inhibition [1] 98% | growth inhibition [4] 101%

Cc1nc(-c2ccc(-c3ccc(C(=O)Nc4ccc(-n5ccnc5)c(N5CCN(C)CC5)c4)cc3)c(C)c2)no1
active: growth inhibition [1] 100% | growth inhibition [4] 100%
inactive: inhibition [2] 34% | inhibition [3] 2% | outcome [5] | outcome [6] | outcome [7] | outcome [8]

CN(C)Cc1cccc2[nH]c(-c3csc(Cc4cc(Cl)ccc4OCc4ccccc4)n3)nc12
active: growth inhibition [1] 77% | growth inhibition [4] 100%
inactive: inhibition [2] 14% | inhibition [3] -2% | outcome [5] | outcome [6] | outcome [7] | outcome [8]

CC(=O)Nc1ccccc1OCc1cc2cc(C(=O)N3CCC(N4C(=O)OCc5ccccc54)CC3)ccc2o1
inactive: inhibition [2] 34% | inhibition [3] -2% | outcome [5] | outcome [6] | outcome [7] | outcome [8]
active: growth inhibition [1] 98% | growth inhibition [4] 99%

CCNc1cc(C(=O)N[C@@H](Cc2ccccc2)[C@H](O)CNC2(CC)CC2)cc(N2CCCCS2(=O)=O)c1
inactive: inhibition [3] 0% | outcome [5] | outcome [6] | outcome [7] | outcome [8]
active: growth inhibition [1] 94% | inhibition [2] 59% | growth inhibition [4] 97%

COc1ccc(N2CCN(CCCNC(=O)c3ccc(NC(=O)c4cc(Cl)cc(Cl)c4)cc3)CC2)c(OC)c1
active: growth inhibition [1] 79% | growth inhibition [4] 101%
inactive: inhibition [2] 21% | inhibition [3] -4% | outcome [5] | outcome [6] | outcome [7] | outcome [8]

COc1ccc2nccc(N(C)CC3(O)CCN(CC(O)c4ccc5c(c4)NC(=O)CS5)CC3)c2n1 (stereo not given)
active: growth inhibition [4] 101%
inactive: growth inhibition [1] -4% | inhibition [2] 1% | inhibition [3] -5% | outcome [5] | outcome [6] | outcome [7] | outcome [8]

O=C(Nc1cccc(-c2cccc(-c3nc4ccccc4[nH]3)c2)c1)c1ccncc1
inactive: growth inhibition [1] 38% | inhibition [2] 27% | inhibition [3] -4% | outcome [5] | outcome [6] | outcome [7] | outcome [8]
active: growth inhibition [4] 99%

Cc1cccc(CNc2ncc(C)c(NCCC(=O)Nc3ccccc3)n2)c1
active: growth inhibition [4] 81%
inactive: growth inhibition [1] 10% | inhibition [2] 18% | inhibition [3] 5% | outcome [5] | outcome [6] | outcome [7] | outcome [8]

CCCC(CC)n1ccc2c3c(N)nc(N)nc3ccc21 (stereo not given)
active: growth inhibition [1] 97% | inhibition [2] 67% | growth inhibition [4] 94%
inactive: inhibition [3] 0% | outcome [5] | outcome [6] | outcome [7] | outcome [8]

CC1(C)N=C(N)NC(Nc2ccc(Cl)cc2)=N1
active: growth inhibition [4] 97%
inactive: growth inhibition [1] -1% | inhibition [2] 8% | inhibition [3] -2% | outcome [5] | outcome [6] | outcome [7] | outcome [8]

Cc1ccc(F)c(OCC2CCN(c3ncc(C(=O)NC4CC4)cc3Cl)CC2)c1
active: growth inhibition [1] 95% | growth inhibition [4] 96%
inactive: inhibition [2] 9% | inhibition [3] -3% | outcome [5] | outcome [6] | outcome [7] | outcome [8]

CC1CN(Cc2csc(Nc3ccccc3)n2)CC(C)O1 (stereo not given)
inactive: inhibition [2] 4% | inhibition [3] 0% | outcome [5] | outcome [6] | outcome [7] | outcome [8]
active: growth inhibition [1] 81% | growth inhibition [4] 91%

O=C(/C=C/c1ccc(Cl)c(Cl)c1)NCCCCCN1CCN(C(=O)Nc2cccc(F)c2)CC1
inactive: growth inhibition [1] 1% | inhibition [2] 12% | inhibition [3] -1% | outcome [5] | outcome [6] | outcome [7] | outcome [8]
active: growth inhibition [4] 91%

O=C(Nc1ccsc1)Nc1cccc(-c2cccc(-c3nc4ccccc4[nH]3)c2)c1
active: growth inhibition [1] 55% | inhibition [2] 61% | growth inhibition [4] 101%
inactive: inhibition [3] -7% | outcome [5] | outcome [6] | outcome [7] | outcome [8]

CNC(=O)c1ccccc1Nc1nc(Nc2cccnc2)ncc1C
active: growth inhibition [1] 90% | growth inhibition [4] 93%
inactive: inhibition [2] 17% | inhibition [3] 1% | outcome [5] | outcome [6] | outcome [7] | outcome [8]

COc1ccc(-c2nonc2NC(=O)c2cccc(Cl)c2)cc1OC
inactive: inhibition [2] 41% | inhibition [3] 4% | outcome [5] | outcome [6] | outcome [7] | outcome [8]
active: growth inhibition [1] 63% | growth inhibition [4] 98%

O=C(c1cc(-c2ccco2)[nH]n1)N1CCN(S(=O)(=O)c2ccc(Br)cc2)CC1
active: growth inhibition [1] 90% | growth inhibition [4] 95%
inactive: inhibition [2] 1% | inhibition [3] -5% | outcome [5] | outcome [6] | outcome [7] | outcome [8]

O=C(CCN1C(=O)c2ccccc2C1=O)N1CCN(CC=Cc2ccccc2)CC1
active: growth inhibition [4] 87%
inactive: growth inhibition [1] 3% | inhibition [2] 10% | inhibition [3] -1% | outcome [5] | outcome [6] | outcome [7] | outcome [8]

CC(Oc1ccc(Cl)cc1)C(=O)Nc1cc(C(F)(F)F)ccc1-n1cncn1 (stereo not given)
active: growth inhibition [1] 98% | growth inhibition [4] 99%
inactive: inhibition [2] -2% | inhibition [3] 2% | outcome [5] | outcome [6] | outcome [7] | outcome [8]

O=C(/C=C/c1ccc(Cl)c(Cl)c1)NCCCCCCN1CCCN(C(=O)Nc2ccc(F)c(F)c2)CC1
inactive: growth inhibition [1] 2% | inhibition [3] 4% | outcome [5] | outcome [6] | outcome [7] | outcome [8]
active: inhibition [2] 72% | growth inhibition [4] 89%

CC[C@H](C)CNC(=O)c1cccc(-c2cccc(CNCC3CNCCCO3)c2)n1 (stereo not given in full)
inactive: inhibition [2] 15% | inhibition [3] 1% | outcome [5] | outcome [6] | outcome [7] | outcome [8]
active: growth inhibition [1] 54% | growth inhibition [4] 91%

O=C(Nc1ccc(-c2csc(-c3nc4ccccc4[nH]3)c2)cc1)Nc1ccsc1
inactive: growth inhibition [1] 17% | inhibition [3] -1% | outcome [5] | outcome [6] | outcome [7] | outcome [8]
active: inhibition [2] 50% | growth inhibition [4] 101%

c1ccc2[nH]c(CN(Cc3nc4ccccc4[nH]3)Cc3nc4ccccc4[nH]3)nc2c1
active: growth inhibition [1] 86% | growth inhibition [4] 81%
inactive: inhibition [2] 39% | inhibition [3] -2% | outcome [5] | outcome [6] | outcome [7] | outcome [8]

CCOc1ccc(OCC)c(N2CCN(CCCCNC(=O)c3ccc(NC(=O)c4ccc(Cl)cc4)cc3)CC2)c1
inactive: growth inhibition [1] 40% | inhibition [2] 13% | inhibition [3] 1% | outcome [5] | outcome [6] | outcome [7] | outcome [8]
active: growth inhibition [4] 97%

CC1(C)C(N(O)C(=O)Nc2ccc(Cl)c(Cl)c2)N(c2ccc(Cl)c(Cl)c2)C(=O)N1CCc1ccccc1 (stereo not given)
inactive: inhibition [2] 10% | inhibition [3] -1% | outcome [5] | outcome [6] | outcome [7] | outcome [8]
active: growth inhibition [1] 93% | growth inhibition [4] 91%

COc1ccc(C(=O)CCC(=O)N(Cc2ccc(-c3ccc(CNCCc4ccccc4)cn3)cc2)C(C)CN(C)C)cc1F (stereo not given)
inactive: inhibition [2] 20% | inhibition [3] -4% | outcome [5] | outcome [6] | outcome [7] | outcome [8]
active: growth inhibition [1] 57% | growth inhibition [4] 98%

NC(=O)c1cccc(C(=O)Nc2cccc(-c3cccc(-c4nc5ccc(C(F)(F)F)cc5[nH]4)c3)c2)c1
active: growth inhibition [1] 85% | inhibition [2] 71% | growth inhibition [4] 100%
inactive: inhibition [3] -5% | outcome [5] | outcome [6] | outcome [7] | outcome [8]

CCN(CC)CCCN(C(=O)c1cc2c(C)nn(-c3ccccc3)c2s1)c1nc(-c2ccc(OC)cc2)cs1
inactive: growth inhibition [1] 32% | inhibition [2] 12% | inhibition [3] -7% | outcome [5] | outcome [6] | outcome [7] | outcome [8]
active: growth inhibition [4] 89%

CCOc1cc(NCCCNc2ncc([N+](=O)[O-])cc2C)nc2ccccc12
active: growth inhibition [1] 64% | growth inhibition [4] 84%
inactive: inhibition [2] 10% | inhibition [3] 2% | outcome [5] | outcome [6] | outcome [7] | outcome [8]

Oc1ccc2nc(NCCCc3ccccc3)nc(NCCCc3ccccc3)c2c1
inactive: inhibition [2] 5% | inhibition [3] -3% | outcome [5] | outcome [6] | outcome [7] | outcome [8]
active: growth inhibition [1] 93% | growth inhibition [4] 101%

c1ccc(-c2nnc(-c3ccccn3)nc2NC2CCCCC2)cc1
active: growth inhibition [1] 80% | inhibition [2] 74% | growth inhibition [4] 97%
inactive: inhibition [3] 6% | outcome [5] | outcome [6] | outcome [7] | outcome [8]

Cc1cc(-c2cccc3c(NC(=O)N4CCc5cc6nccc(N7CCN8CCC[C@H]8C7)c6cc54)cccc23)cc(C)n1
active: growth inhibition [1] 100% | growth inhibition [4] 101%
inactive: inhibition [2] 12% | inhibition [3] 6% | outcome [5] | outcome [6] | outcome [7] | outcome [8]

Cc1nccn1CCNC(=O)CN1CCC2(CCC1=O)CC(=O)c1ccccc1O2 (stereo not given)
inactive: growth inhibition [1] 4% | inhibition [2] -7% | inhibition [3] 7% | outcome [5] | outcome [6] | outcome [7] | outcome [8]
active: growth inhibition [4] 98%

COc1cccc(CCNCc2ccc(-c3cccc(CNC4CCCC4)c3)cc2)c1
inactive: growth inhibition [1] 45% | inhibition [2] 14% | inhibition [3] -4% | outcome [5] | outcome [6] | outcome [7] | outcome [8]
active: growth inhibition [4] 101%

COc1ccc2ncc(OC)c(CCN3CC[C@@H](NCc4ccc5c(n4)NC(=O)CS5)[C@H](O)C3)c2n1
active: growth inhibition [1] 99% | growth inhibition [4] 94%
inactive: inhibition [2] 21% | inhibition [3] 4% | outcome [5] | outcome [6] | outcome [7] | outcome [8]

O=C(Nc1cccc(CN2CCN(C(=O)c3ccccc3)CC2)c1)c1ccco1
inactive: growth inhibition [1] 42% | inhibition [2] 6% | inhibition [3] -2% | outcome [5] | outcome [6] | outcome [7] | outcome [8]
active: growth inhibition [4] 95%

COc1cccc(CNC(=O)c2ccnc(-c3ccc(CNCCOc4ccccc4)cc3)c2)c1
inactive: growth inhibition [1] 10% | inhibition [2] 23% | inhibition [3] -4% | outcome [5] | outcome [6] | outcome [7] | outcome [8]
active: growth inhibition [4] 83%

O=C(Nc1cccc(Oc2ccccc2)c1)N[C@H]1CCN(Cc2ccc(OCCCN3CCCCC3)cc2)C1
active: growth inhibition [1] 70% | inhibition [2] 94% | growth inhibition [4] 101%
inactive: inhibition [3] -2% | outcome [5] | outcome [6] | outcome [7] | outcome [8]

COc1ccc2ncc(F)c([C@H](O)CN3CCC(NCc4ccc5c(c4)NC(=O)CS5)CC3)c2c1
active: growth inhibition [1] 98% | growth inhibition [4] 102%
inactive: inhibition [2] 7% | inhibition [3] -13% | outcome [5] | outcome [6] | outcome [7] | outcome [8]
